Compound activity as filed in PubChem BioAssay.
Measles CPE – protection of cells from measles virus. Measles virus-infected cells, CPE protection, absorbance. protection (pct of control), % at 4 µM. 140,000 tested, 1.5% active. AID 841; in the data active means protection mostly above about 24%, no sharp cut-off; inactive means mostly below about 26%
CYP2C9 inhib – human CYP2C9 inhibition | 96,000 tested, 20% active | inhibition, % at 5 µM | P11712 | AID 777 | CYP2C9 Supersomes, luciferin-H conversion, luminescence;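 active means blocking of liver enzyme CYP2C9 beyond about 50% at 5 µM, limit read from the data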
Target sequence (P11712 whole entry, looked up): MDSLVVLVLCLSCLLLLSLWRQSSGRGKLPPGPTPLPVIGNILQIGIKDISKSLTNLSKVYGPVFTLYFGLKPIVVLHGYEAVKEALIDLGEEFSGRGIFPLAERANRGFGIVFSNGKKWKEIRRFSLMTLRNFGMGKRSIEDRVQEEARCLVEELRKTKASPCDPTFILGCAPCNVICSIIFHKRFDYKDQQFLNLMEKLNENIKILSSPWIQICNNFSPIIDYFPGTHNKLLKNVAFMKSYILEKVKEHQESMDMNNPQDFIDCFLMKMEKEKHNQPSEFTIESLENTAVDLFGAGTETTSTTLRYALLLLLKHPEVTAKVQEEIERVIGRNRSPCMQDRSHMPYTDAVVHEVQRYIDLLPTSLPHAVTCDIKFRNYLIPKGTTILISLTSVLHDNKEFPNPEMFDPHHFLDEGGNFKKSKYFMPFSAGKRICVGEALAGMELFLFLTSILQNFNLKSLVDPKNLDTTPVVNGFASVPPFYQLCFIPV
CYP2C19 act – increases human CYP2C19 enzyme activity. P33261. recombinant CYP2C19, luciferin-H EGE luminescence; hits give high values; 0 = fully inhibited enzyme, 1 = untreated enzyme. activation factor at 5 µM. 96,000 tested, under 10 active;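 active means activation factor of at least 2 at 5 µM in the primary screen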
CYP2C19 inh – blocks human cytochrome P450 2C19; CYP2C19 Supersomes, luciferin-H EGE luminescence, 30 min; inhibition, % at 5 µM; 96,000 tested, 21% active; AID 778; P33261;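 active means CYP2C19 inhibition above a set limit at 5 µM in the primary screen, cut at about 50% in these data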
CYP2C9 act – increases human cytochrome P450 2C9 activity. P11712. activation factor at 5 µM. 96,000 tested, 1.4% active. recombinant CYP2C9, luciferin-H conversion, luminescence; hits give high values; factor 1 = untreated enzyme, 0 = blocked;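 active means activation factor of 2 or more for CYP2C9 at a 5 µM dose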
Large screens that a line does not name were inactive. In the library only some 22% were active in any assay of this set; here they are far more common.

O=C(Nc1c(C(=O)NCc2ccco2)cnn1-c1ccccc1)c1ccc(F)cc1	none
Cc1cccc(C)c1NS(=O)(=O)c1c(C)[nH]c(=O)[nH]c1=O	none
OC(c1ccccc1)C1CN(Cc2ccccc2)CCC1(O)c1ccccc1 (centres undefined)	CYP2C19 inh 67
Cc1cccc(C(=O)N2CCN(Cc3ccc4c(c3)OCO4)CC2)c1	CYP2C19 inh 92
COc1cccc(NC(=O)COC(=O)c2c3c(nc4ccccc24)CCC(C)C3)c1 (centres undefined)	CYP2C9 inhib 56
c1ccc(CSc2nnnn2-c2ccccc2)cc1	CYP2C19 inh 71
CCOc1ccc(N(CC(=O)OC)S(=O)(=O)c2ccc3c(c2)n(C)c(=O)c(=O)n3C)cc1	CYP2C9 inhib 56
COc1cccc(C2C(C(=O)Nc3nc4ccccc4s3)=C(C)NC3=C2C(=O)CC(C)(C)C3)c1OC (centres undefined)	none
Cc1ccc(CNC(=O)CSCC(=O)O)cc1	none
Cn1c(=O)c2c(nc(CN3CCN(c4ccc(F)cc4)CC3)n2Cc2ccccc2F)n(C)c1=O	none
COc1ccc(OC)c(NC(=O)c2nnn(Cc3ccccc3C)c2N)c1	CYP2C9 act 2.1
CSc1cc(-c2ccccc2)n(Cc2ccc(Cl)cc2Cl)c(=O)c1C#N	CYP2C9 inhib 51
NC(=O)Nc1ccc(Oc2c(F)c(F)c(F)c(F)c2F)cc1	none
Oc1ccccc1-c1cc(-c2ccc3c(c2)OCCO3)n[nH]1	none
Cc1ccc(-c2nc(CSCC(=O)N3CCN(c4ccccn4)CC3)c(C)o2)cc1	none
O=C(CN1CCC(n2nnc3cc(C(F)(F)F)ccc32)CC1)N1CCc2ccccc21	none
CCCN1CCC(N(C)CCc2ccc(OC)c(OC)c2)CC1	none
O=C(O)c1[nH]c2ccccc2c1NS(=O)(=O)Cc1ccccc1	none
COC(=O)c1ccccc1NC(=O)CSc1nc(-c2ccco2)cc(C(F)(F)F)n1	none
C=CCNC(=O)c1ccccc1NS(=O)(=O)c1ccccc1	CYP2C19 inh 67.8, CYP2C9 act 2.3
CC(=O)Nc1cccc(OCC(=O)Nc2ccc(F)cc2)c1	CYP2C19 inh 68
Cn1c(=O)oc2cc(S(=O)(=O)Nc3cccc(F)c3)ccc21	none (no result: CYP2C9 inhib, CYP2C19 act, CYP2C19 inh, CYP2C9 act)
NS(=O)(=O)c1ccc(NC(=S)Nc2nn(Cc3ccc(Cl)cc3Cl)cc2Cl)cc1	none (no result: CYP2C9 inhib, CYP2C19 act, CYP2C19 inh, CYP2C9 act)
O=C(O)Cc1cc(C(=O)Nc2ccc(Br)cc2)sc1-c1ccccc1	none (no result: CYP2C9 inhib, CYP2C19 act, CYP2C19 inh, CYP2C9 act)
CCOC(=O)Cc1cc(OC)c(OC)cc1Cc1cc(OC)c(OC)cc1CC(=O)OCC	CYP2C19 inh 55.3
COc1nnc(-c2ccc(N3CCOCC3)c(NC(C)=O)c2)c2ccccc12	none
CCN(CC(=O)Nc1ccc([N+](=O)[O-])cc1OC)CC(=O)NC(C)(C)C	none (no result: CYP2C9 inhib, CYP2C19 act, CYP2C19 inh, CYP2C9 act)
Cc1ccccc1NS(=O)(=O)c1cc(C(=O)N2CCc3ccccc3C2)ccc1C	CYP2C9 inhib 67, CYP2C19 inh 54
COc1ccc(CCNc2oc(-c3ccc(OC)c(OC)c3)nc2C#N)cc1	CYP2C9 inhib 53, CYP2C19 inh 52
O=C(CSc1nc2ccccc2o1)NCCOc1ccccc1	CYP2C9 inhib 68.0, CYP2C19 inh 89.2
CCOc1ccc(Cl)cc1S(=O)(=O)N1CCN(c2ccc(C)c(C)c2)CC1	CYP2C9 inhib 60, CYP2C19 inh 100
O=C(N/N=C\c1cccc(OC(=O)c2ccco2)c1)c1ccc2c(c1)OCO2	none (no result: CYP2C9 inhib, CYP2C19 act, CYP2C19 inh, CYP2C9 act)
Cc1nonc1NC(=O)CSc1nc(C2CCCCC2)nc2ccccc12	CYP2C9 inhib 50
CCOC(=O)CN1C=C(c2ccc3ccccc3n2)C(C[N+](=O)[O-])c2ccccc21 (centres undefined)	CYP2C9 inhib 92, CYP2C19 inh 72
COC(=O)c1ccc(Sc2nnnn2-c2ccccc2)c([N+](=O)[O-])c1	CYP2C19 inh 66
CCSc1nc2c(c(=O)n1CC)SC(C)C2 (centres undefined)	none
Cc1ccc(-n2nnnc2SC(C)C(=O)NCC(=O)Nc2ccc(F)c(F)c2F)c(C)c1 (centres undefined)	none (no result: CYP2C9 inhib, CYP2C19 act, CYP2C19 inh, CYP2C9 act)
CC(C)Cn1c(SCC(=O)NCc2ccc(Cl)cc2)nnc1-c1cccc(S(=O)(=O)N2CCOCC2)c1	CYP2C9 inhib 60.8
OC1(c2ccc(F)cc2)CCN(Cc2ccccc2)C1 (centres undefined)	CYP2C19 inh 84
c1csc(Cc2nn3c(-c4ccncc4)nnc3s2)c1	CYP2C9 inhib 80, CYP2C19 inh 98
O=C(C[n+]1cnn(CC(=O)c2ccc(Cl)cc2Cl)c1)c1ccc([N+](=O)[O-])cc1	none (no result: CYP2C9 inhib, CYP2C19 act, CYP2C19 inh, CYP2C9 act)
Cc1ccc(SCCNC(=O)c2ccc(C)c(S(=O)(=O)Nc3ccccc3C)c2)cc1	CYP2C9 inhib 68, CYP2C19 inh 67
CC(C)Nc1nc(NC(C)C)nc(C(N)=O)n1	none
COc1ccc(OCCC(=O)NC2=NCCS2)cc1	CYP2C19 inh 76
Cc1c(C(=O)N2CCC(C)CC2)sc2ncnc(N(C)c3ccccc3)c12	none (no result: CYP2C9 inhib, CYP2C19 act, CYP2C19 inh, CYP2C9 act)
Cc1onc(-c2c(Cl)cccc2Cl)c1C(=O)Nn1cnnc1	none
Nc1c(-c2ccccc2)n[nH]c1-c1ccccc1	CYP2C19 inh 75
Cc1ccc(Nc2nc(-c3ccc(S(=O)(=O)N4CCCC4)cc3)cs2)cc1C	CYP2C9 inhib 54
COc1ccc(-c2nc(S(=O)(=O)c3ccc(C)cc3)c(N3CCCC3)o2)cc1	none
Cc1cc(C)cc(NC(=O)CSc2nc3c(c(=O)n2C)SC(C)C3)c1 (centres undefined)	none
COc1ccc(NS(=O)(=O)c2ccc(Br)s2)cc1OC	CYP2C9 inhib 86.7, CYP2C19 inh 99.4
COc1ccc(OC)c(-c2nnc(SCC(=O)N3CCCc4ccccc43)o2)c1	CYP2C19 inh 98
Nc1nc(NCc2ccccc2)nc(-c2ccccc2)n1	CYP2C9 inhib 78, CYP2C19 inh 80
Cc1cccc(NN=C2c3ccccc3-c3ccccc32)c1	none (no result: CYP2C9 inhib, CYP2C19 act, CYP2C19 inh, CYP2C9 act)
Cc1ccc(C(=O)Oc2oc(-c3ccco3)nc2C=Nc2ccccc2)cc1	none
C[C@@H](O)[C@@H]1NC(=O)c2cc([N+](=O)[O-])cc(I)c2NCC[C@@H](C(N)=O)NC(=O)CNC1=O	none (no result: CYP2C9 inhib, CYP2C19 act, CYP2C19 inh, CYP2C9 act)
Cc1ccc(Nc2ncnc3c2oc2ccccc23)cc1	CYP2C19 inh 53.4
Cc1nn(-c2ccccn2)c2nc(-c3cccs3)cc(C(=O)NCc3ccco3)c12	CYP2C9 inhib 85.8, CYP2C19 inh 60.8
N#CC1=C(SCC(=O)c2ccccc2)NC2=C(C(=O)CCC2)C1c1ccco1 (centres undefined)	CYP2C9 inhib 92, CYP2C19 inh 94
COCCCN1C(=O)c2[nH]nc(-c3cc(C)cc(C)c3O)c2C1c1ccc(O)c(OC)c1 (centres undefined)	CYP2C9 inhib 63, CYP2C19 inh 87
CC(C)(C)OC(=O)NCCc1nnc(SCC(=O)c2ccc(Cl)cc2)o1	CYP2C9 inhib 70, CYP2C19 inh 77
O=C(Nc1cccc(NC(=O)c2ccc(-c3ccc(Br)cc3)o2)c1)c1ccco1	none (no result: CYP2C9 inhib, CYP2C19 act, CYP2C19 inh, CYP2C9 act)
O=c1c(-c2cccc3ccccc23)[n+]([O-])c2ccccc2n1O	CYP2C9 inhib 75.0
COc1nnc(-c2ccc(N3CCOCC3)c(NC(=O)c3ccccc3)c2)c2ccccc12	CYP2C9 inhib 70, CYP2C19 inh 81
CCOC(=O)c1sc(NC(=O)C(CC)Sc2nnc3c4ccccc4n(C(C)C)c3n2)nc1C (centres undefined)	CYP2C9 inhib 66.5
CCOC(=O)N1CCN(C(=O)CSc2nnc(-c3cc(OC)cc(OC)c3)o2)CC1	none
CCc1cc2c(CN3CCN(CCO)CC3)cc(=O)oc2cc1O	none
